In PubChem BioAssay (Tox21):
Results filed as inconclusive are left out. Values without a mark were called inactive. Activity calls are given as the source filed them. The call rests on the fitted dose curve; in most records, active means well fitted cell-killing curve with a large enough effect in the repeat runs; inconclusive means weak or mixed curves, or effect the other way; inactive means flat fitted curve, though single readings scatter.

Test: qHTS assay to identify small molecule antagonists of the androgen receptor (AR) signaling pathway using the MDA cell line - cell viability counter screen (AID 743041; further: nearly all actives have a fitted effect of over 45% in size)
Conditions: MDA-kb2 viability, CellTiter-Fluor, 16 h, cells co-treated with R1881 androgen agonist; series mostly up to 70.3 µM; viability change, negative = cytotoxic: at the top concentration
Source text: National Center for Advancing Translational Sciences [NCATS]
NIH Chemical Genomics Center [NCGC]
U.S. Environmental Protection Agency [EPA]
National Institutes of Environmental Health Sciences [NIEHS]
National Toxicology Program [NTP]
U.S. Food and Drug Administration [FDA]
Androgen receptor (AR), a nuclear hormone receptor, plays a critical role in AR-dependent prostate cancer and other androgen related diseases. Endocrine disrupting chemicals (EDCs) and their interactions with steroid hormone receptors like AR may cause disruption of normal endocrine function as well as interfere with metabolic homeostasis, reproduction, developmental and behavioral functions. To identify the compounds that inhibit AR signaling, MDA-kb2 AR-luc cell line (from ATCC, deposited by Wilson et al.) was used to screen the Tox21 10K compound library. MDA-kb2 AR-luc cell line is human breast carcinoma cell line that was stably transfected with a luciferase reporter gene under control of the MMTV promoter containing response elements for both androgen receptor (AR) and glucocorticoid receptor (GR). The cytotoxicity of the Tox21 compound library against the MDA-kb2 AR-luc cell line was tested in parallel by measuring the cell viability using CellTiter-Fluor assay (Promega, Madison, WI) in the same wells.
Tox21 Assay Protocol Summary:
MDA-kb2 AR-luc cells were dispensed at 3,000 cells/4 uL/well of culture medium into white wall/solid-bottom 1536-well plates using a Multidrop Combi (ThermoFisher Scientific, Waltham, MA) dispenser. After the assay plates were incubated at a 37C and 0% CO2 for 5 hr, 23 nL of compounds dissolved in DMSO, positive controls or DMSO only was transferred to the assay plate by a Pintool station (Kalypsys, San Diego, CA), followed by addition of 1 uL of agonist (R1881) in culture medium using a Bioraptr Flying Reagent Dispenser (FRD) workstation (Beckman Coulter, Indianapolis, IN, USA). The plates were incubated at a 37C and 0% CO2 for 16 h. After 15.5 h incubation, 1uL of CellTiter-Fluor reagent (Promega) was added using a Bioraptr FRD to each plate for measuring cytotoxicity. The fluorescence intensity was quantified on a ViewLux plate reader (PerkinElmer, Shelton, CT) following 30 min incubation at 37C and 0% CO2.
On the % scale 0 is the no-effect control and ±100 the full control effect.

| Compound | viability change, negative = cytotoxic | Potency |
| --- | --- | --- |
| ClCOCCl | -4.21% [at 95 µM] |  |
| C[C@H]1CCCC(=O)CCC/C=C/c2cc(O)cc(O)c2C(=O)O1 | -18% [at 32.5 µM] |  |
| CC(C)(C)NC[C@H](O)c1ccc(O)cc1Cl | -1.38% |  |
| CCCCCCC(=O)CCCCCC/C=C/C[C@@H](O)[C@H](O)[C@@](N)(CO)C(=O)O |  | inactive |
| CN(C)C1CCCCC1 | 5.83% |  |
| O=C(O)c1c(Cl)ccc2cc(Cl)cnc12 | 9.73% |  |
| CN1C(=O)COc2c(C(=O)NC3CN4CCC3CC4)cc(Cl)cc21 (stereo not given) | 0.551% |  |
| O=C(O)C(F)(F)C(F)(F)C(F)(F)C(F)(F)C(F)(F)C(F)(F)F | 1.07% |  |
| N=C(N)[Se] | 9.14% [at 95 µM] |  |
| O=C(O)C(Br)(Br)Br | 0.523% |  |
| ClC(Cl)(Cl)Cl |  | inactive |
| O=C(Cl)CCl | 7.13% [at 95 µM] |  |
| O=C1CC(=O)NC(=O)N1 | 14% |  |
| CCOC(=O)C(Cl)Cc1cc(-n2nc(C)n(C(F)F)c2=O)c(F)cc1Cl (stereo not given) | -1.63% |  |
| C[C@H](N)C(=O)c1ccccc1 |  | inactive |
| CC(C)NCC(O)c1ccc([N+](=O)[O-])cc1 (stereo not given) | 2.71% |  |
| CC(=NC#N)N(C)Cc1ccc(Cl)nc1 | 0.219% |  |
| CCCCCCC1CCOC1=O (stereo not given) | -3.32% |  |
| Oc1ccc2c3c1O[C@H]1[C@@H](O)C=C[C@H]4[C@@H](C2)NCC[C@@]341 | 6.86% [at 95 µM] |  |
| CN1COCN(Cc2cnc(Cl)s2)/C1=N\[N+](=O)[O-] | 7.56% |  |

| Compound | viability change, negative = cytotoxic | Potency |
| --- | --- | --- |
| CCCCCCCCBr | -19.4% |  |
| Clc1cc2c(cc1Cl)Oc1cc(Cl)c(Cl)cc1O2 | -3.89% [at 0.341 µM] |  |
| ClCC1CO1 (stereo not given) |  | inactive |
| Cc1ccc(Cl)c(O)c1 | 1.71% |  |
| C#CC(C)(C)O | 2.57% [at 95 µM] |  |
| CCC(=O)c1ccc(Cl)cc1 | 5.32% |  |
| COP(=O)(O)OC | -0.74% [at 95 µM] |  |
| ClCCCCl | 8.28% [at 95 µM] |  |
| CN(C)CCN(C)C | -3.45% |  |
| Cc1cccc2sc3nncn3c12 | -2.68% |  |
| C[C@H](CN1CCOCC1)C(C(=O)N1CCCC1)(c1ccccc1)c1ccccc1 | 5.89% [at 95 µM] |  |
| CCNc1nc(NCC)nc(SC)n1 | -3.38% |  |
| CCCC[N+](=O)[O-] | 2.88% |  |
| CCOP(=S)(OCC)SCCl | 9.82% |  |
| NC(=O)CS(=O)C(c1ccccc1)c1ccccc1 (stereo not given) | 4.24% |  |
| O=C/C=C/c1ccco1 | -4.16% |  |
| c1cncc([C@@H]2CCCCN2)c1 | -4.72% |  |
| NCC1(CC(=O)O)CCCCC1 | 2.93% [at 32.5 µM] |  |
| CCN(CC)C1CCCCC1 | 0.21% |  |
| C#CCOC(=O)/C=C(C)/C=C/CC(C)CCCC(C)C (stereo not given) | 0.398% |  |
